From PubChem BioAssay (NCI)
Several values for one entry are separate records, joined by “and”; a condition that tells them apart may be missing. Equal values may be shown once. The panel holds about 83,000 compounds, 20% with a hit somewhere; the sample as a whole holds those more often.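 96-well plates, one dose, 48 hours. Percent growth reported; active if below 10.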 Activity calls are given as the source filed them.

system: MDA-MB-468 breast; assay: NCI-60 one-dose screen, 48 h (100 = growth as untreated, 0 = no growth, -100 = all killed); conditions: 10 µM unless noted

For `O=C1CC[C@@H](C(=O)N[C@H]2CSSC[C@@H](C(=O)NCCc3ccccc3)NC(=O)[C@H](Cc3ccccc3)NC(=O)[C@@H]3CCCN3C(=O)[C@@H]3CCCN3C2=O)N1`, which growth is on record?
Its growth is 90.2% (inactive).

How did the growth turn out when `c1ccc(-c2ccc3c(c2)C2(CCNCC2)CN3)cc1` was run?
Its growth is 106% (inactive).

Which growth does the source give for `CCCCCCCCCCCCCCCC[N+](C)(C)CCN(Cc1ccc(OC)cc1)c1ncccn1` here?
Its growth is -49.2% (active) and -52.1% (active).

`CCN1CCN(C(=O)[C@]23CCC(C)(C)C[C@@H]2C2=CC[C@@H]4[C@@]5(C)C/C(=C/c6cccnc6)C(=O)C(C)(C)[C@@H]5CC[C@@]4(C)[C@]2(C)CC3)CC1` was tested. Which growth did it give?
The growth was -6.42% (active).

With `O=C1c2cccc3cccc(c23)C(=O)N1CCCCCCCCCCN1C(=O)c2cccc3cccc(c23)C1=O` as the compound, how does the growth read?
Its growth is 112% (inactive).

Which growth does the source give for `CCOC(=O)C1=C(C)NC(C)=C(C(=O)OCc2ccccc2)C1c1cccc(C#N)c1` (configuration not stated) here?
The growth was 16% (inactive).

`CCCCC(=O)c1ccc(OC)cc1` was tested. Which growth did it give?
Its growth is 85.2% (inactive).

For `CCOc1ccc(-n2nc(C(=O)Nc3ccccc3)nc2-c2cc(OC)c(OC)c(OC)c2)cc1`, which growth is on record?
Its growth is 42.5% (inactive).

For `Oc1ccc(/C=N/Nc2nc3ccccc3s2)c(O)c1`, which growth is on record?
The growth was 20.2% (inactive).

Which growth does the source give for `CC1=C(C)C(=O)C(Nc2ccc3c(c2)OCCO3)=C(Br)C1=O` here?
Its growth is 28.1% (inactive).

`O=c1n(CC2CO2)c(=O)n(CC2CO2)c(=O)n1CC1CO1` (configuration not stated) was tested. Which growth did it give?
The growth was 56.7% (inactive).

Which growth does the source give for `C#C[C@]1(O)CC[C@H]2[C@@H]3CC=C4c5sc(Nc6cc(F)ccc6F)nc5CC[C@]4(C)[C@H]3CC[C@@]21C` here?
Its growth is -45.6% (active).
